Consider 34 molecules from publication PMC5540273 (PLoS ONE, 2017).
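Note: KINOMEscan kinase panel screen.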

This test relates to PIP5K2B. Conditions: concentration: 1 μM, replicates: in singlicate; n = 1.
Take `Cc1cccc(-c2nc(-c3ccc(S(C)(=O)=O)cc3)sc2-c2ccncc2)c1`: the “%Inh” value was 55%.

Turning to `Cc1ccc(NC(=O)c2ccnc(N3CCN(C)CC3)c2)cc1-c1ccc(C(=O)NCC2CC2)cc1` [GW775604], the “%Inh” value stood at 0%.

As to `COc1ccc(COc2cc(-n3cnc4ccccc43)sc2C(N)=O)cc1` [GSK1024304], the “%Inh” value is on record as 5%.

Consider `Fc1ccc(-c2ncn(CCCN3CCOCC3)c2-c2ccccn2)cc1` [SB-211742], for which the “%Inh” value is 0%.

Consider `CCCCCc1nc2c(N)ncnc2n1CCCCC` [SKF-97255], for which the “%Inh” value amounted to 0%.

Take `N#Cc1c(N2CCOCC2)sc(-c2ccn[nH]2)c1-c1ccc(Cl)cc1`: the “%Inh” value is listed as 7%.

In the case of `O=C(Nc1cccc(-c2nn3ncccc3c2-c2ccnc(Nc3cccc(C(F)(F)F)c3)n2)c1)c1c(F)cccc1F` [GSK299495], the “%Inh” value is on record as 100%.

As to `CC(=O)Nc1ccc(COc2ccc(Nc3ccnc4cc(-c5ccccn5)ccc34)cc2)cc1.Cl` [GW440148], the “%Inh” value is 0%.

In the case of `c1ccc(-c2cc(-c3c[nH]nc3-c3ccccn3)ccn2)cc1` [GW576604], the “%Inh” value worked out at 0%.

Turning to `O=C(c1ccc(-c2cc(-c3c[nH]nc3-c3ccccn3)ccn2)cc1)N1CCOCC1` [GW812171], the “%Inh” value is 0%.

Take `Nc1nc(-c2ccc3c(N)n[nH]c3c2)cc(N2CCCC2)n1` [GSK2227430]: the “%Inh” value worked out at 0%.

Turning to `COc1ccc(Nc2nccc(N3CCC(NC(=O)Nc4cccc(C(C)=O)c4)C3)n2)cc1` (stereo not shown) [GSK1379731], the “%Inh” value came to 12%.

As for `O=C1Cc2cc(Nc3nc(NCc4cccc(S(=O)(=O)C(F)(F)F)c4)ncc3C(F)(F)F)ccc2N1`, the “%Inh” value is reported as 20%.

As for `Cc1cccc(Cn2ccn3c(=O)cc(N4CCOCC4)nc23)c1` [GSK2297542], the “%Inh” value is 2%.

For `O=c1cc(N2CCOCC2)nc2n(Cc3cccc(F)c3)ccn12` [GSK2297430], the “%Inh” value came out at 21%.

On to `Cc1nnc(-c2ccc3occ(-c4ccc(C(C)O)cc4)c3c2)o1` (stereo not shown), for which the “%Inh” value is reported as 27%.

As for `O=c1cc(N2CCOCC2)nc2n(Cc3cccc4ccccc34)ccn12` [GSK2333389], the “%Inh” value was 40%.

With `Fc1ccc(-c2ncn(CCCN3CCOCC3)c2-c2cccnc2)cc1` [SB-211743], the “%Inh” value was 5%.

As to `Cc1ccc(C(=O)NCC(N)=O)cc1-n1c(C)cc(OCc2ccc(F)cc2F)c(Br)c1=O`, the “%Inh” value is listed as 0%.

For the molecule `Cn1ccc2ncnc(Oc3ccc(NC(=O)Nc4ccncc4)c(Cl)c3)c21`, the “%Inh” value is given as 11%.

For `COc1ccc(Nc2ncc(C#N)c(Nc3ccccc3C(N)=O)n2)cc1N1CCN(C)CC1.Cl` [GSK1558669], the “%Inh” value stood at 90%.

As to `COc1ccc(S(=O)(=O)NC2CCN(c3cc(C)nc(Nc4cccc(C#N)c4)n3)CC2)cc1.O=C(O)C(F)(F)F` [GSK1653539], the “%Inh” value is 0%.

With `c1ccc(-c2n[nH]cc2-c2ccnc3ccccc23)nc1` [GW271431], the “%Inh” value is on record as 15%.

Take `Nc1nccc(-c2c(-c3ccc(F)cc3)ncn2C2CCN(CC(F)(F)F)CC2)n1` [SB-236560]: the “%Inh” value stood at 0%.

On to `COc1cc2ncn(-c3cc(OCc4sccc4Cl)c(C(N)=O)s3)c2cc1OC` [GSK448459], for which the “%Inh” value is reported as 20%.

Consider `O=c1cc(N2CCOCC2)nc2n(Cc3cccc(Cl)c3Cl)c(C3CC3)nn12` [GSK2358994], for which the “%Inh” value came to 0%.

As to `CCc1nc(-c2cccc(C)c2)c(-c2ccnc(NCc3ccccc3)c2)s1`, the “%Inh” value is given as 38%.

In the case of `CSc1ccc(-c2cc3ncnc(SCC(=O)O)c3s2)cc1`, the “%Inh” value is reported as 20%.

For the molecule `COc1ccc(Nc2nccc(N3CCC(NC(=O)Nc4cc(C)ccc4C)C3)n2)cc1` (stereo not shown) [GSK1379741], the “%Inh” value was found to be 10%.

For the molecule `CC(C)(C)n1cnc2c(N)ncnc21` [SKF-97359], the “%Inh” value is 24%.

For `O=C(Nc1n[nH]c2cc(-c3cccc(F)c3)ccc12)C1CC1` [SB-735464], the “%Inh” value amounted to 5%.

For the molecule `Cc1c2ccc(N(C)c3ccnc(Nc4cccc(S(N)(=O)=O)c4)n3)cc2nn1Cc1ccccc1.Cl.Cl` [GW787226], the “%Inh” value turned out to be 0%.

In the case of `O=C(NCCNc1ccnc(Nc2ccc(F)cc2)n1)c1cc2ccccc2s1` [GSK1379874], the “%Inh” value stood at 8%.

`Cc1cn2c(=O)cc(N3CCOCC3)nc2n1Cc1cccc(Cl)c1Cl` [GSK2334006]: the “%Inh” value worked out at 0%.
